Screening data deposited in PubChem by National Center for Advancing Translational Sciences (NCATS).
Most compounds without a hit are left out; they make up all but 19% or so of the library.
HT1080-NT tox = qHTS for induction of synthetic lethality in tumor cells producing 2HG: qHTS for the HT-1080-NT fibrosarcoma cell line; HT-1080-NT fibrosarcoma viability, CellTiter-Glo ATP luminescence, 48 h; Potency, µM (top dose mostly 46.1 µM), usual class: cytotoxic; 1.6% of 360,000 active; AID 686970, 2013;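 further: NT is the 2HG producing partner of a matched IDH1 knockdown line; nearly all actives have a fitted effect of over 55% in size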
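Viability of the 2HG-overproducing fibrosarcoma line after 48 hours of compound exposure at 37 degrees C was determined by luminescence with CellTiter-Glo, and concentration-effect curves were then fitted and categorized.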
KB-V1 MDR tox = qHTS assay for MDR1-selective chemotherapeutics: Primary screen using the drug-selected MDR subline cells KB-V1 | KB-V1 MDR cells viability, CellTiter-Glo, 72 h | Potency, µM (titrated, usually from 46.1 µM), usual class: cytotoxic | 3.4% of 400,000 active | AID 1347076, 2019; further: nearly all actives have a fitted effect of over 60% in size
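Following 72 h at 37 degrees C with compound, KB-V1 cell viability was read by CellTiter-Glo luminescence, medium being phenol-red-free DMEM plus 10% FBS; concentration-response parameters came from normalized, curve-fitted qHTS data.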
TDP1 cell CPT = qHTS for Inhibitors of human tyrosyl-DNA phosphodiesterase 1 (TDP1): qHTS in cells in presence of CPT. Potency, µM (highest dose often 46.2 µM), most hits filed as inhibitors. chicken DT40 Tdp1-/-;hTDP1 cells + 20 nM CPT, ATP luminescence, 48 h. 12% of 420,000 active; further: nearly all actives have a fitted effect of over 55% in size
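Chicken DT40 Tdp1-/- cells stably complemented with human TDP1 were seeded at 400 cells/well in medium containing 20 nM camptothecin, exposed to pin-transferred compounds, and grown at 37 °C for at least 48 hr. Viability was read as ATP luminescence.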
KB-3-1 tox = qHTS assay for MDR1-selective chemotherapeutics: Primary screen using the parental adenocarcinoma cell KB-3-1; KB-3-1 viability, CellTiter-Glo ATP luminescence, 72 h; Potency, µM (series often up to 46.1 µM), most hits filed as cytotoxic; 1.4% of 400,000 active; AID 1347075, 2019; further: nearly all actives have a fitted effect of over 60% in size
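Using CellTiter-Glo luminescence, growth of non-resistant KB-3-1 adenocarcinoma cells is assessed 72 h after pin-tool compound addition at 37 °C. Normalized responses across the concentration series yield fitted curves.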
TDP1 cell noCPT = qHTS for Inhibitors of human tyrosyl-DNA phosphodiesterase 1 (TDP1): qHTS in cells in absence of CPT. DT40 Tdp1-/- hTDP1 cells, no CPT, ATP luminescence, 48 h. 15% of 420,000 active. AID 686978, 2013. Potency, µM (titrated, usually from 46.2 µM), most hits filed as inhibitors; further: nearly all actives have a fitted effect of over 55% in size
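DT40 Tdp1-/-;hTDP1 cells, no CPT (DMSO vehicle only), 400 cells/well; compounds pin-transferred; ≥48 hr, 37 °C; CellTiter-Glo 30 min RT dark, luminescence read.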
HT1080 IDH1KD tx = qHTS for induction of synthetic lethality in tumor cells producing 2HG: qHTS for the HT-1080-IDH1KD cell line. HT-1080 IDH1 knockdown viability, ATP luminescence, 48 h. Potency, µM (series often up to 46.1 µM), most hits filed as cytotoxic. 2% of 360,000 active
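After a 2 h attachment period, IDH1KD HT-1080 cells took pin-transferred compound for 48 h at 37 °C; ATP-based luminescence after 10 min room-temperature reagent incubation reported viability.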
A number is an active result; - = inactive; ? = inconclusive; . = no result shown. The call rests on the fitted dose curve; in most records, active means well fitted curve in the direction sought with a large enough effect; inconclusive means small, poorly fitted or top-dose-only effect, or another doubt; inactive means no such curve, though single readings can be large; an effect the other way counts as inactive or inconclusive.

SMILES | HT1080-NT tox | KB-V1 MDR tox | TDP1 cell CPT | KB-3-1 tox | TDP1 cell noCPT | HT1080 IDH1KD tx
CC(C)NC(=O)OCc1c(COC(=O)NC(C)C)c([N+](=O)[O-])n2c1CCC2 | - | ? | - | - | - | -
C/C(=N\NC(=O)C12CCC(C)(C(=O)O1)C2(C)C)c1ccccc1O (configuration not stated) | ? | ? | 16µM | ? | 13µM | ?
O=C(/C=C/c1ccc(S(=O)(=O)N2CCOCC2)cc1)N1CCN(c2ccccc2)CC1 | - | - | 12µM | ? | 1µM | -
CCOC(=O)c1ccccc1NC(=O)N1CCCN(S(=O)(=O)c2ccc3c(ccn3CC)c2)CC1 | . | 15µM | . | ? | . | .
Cc1ccccc1OCCN1C(=O)c2ccccc2C1=O | - | - | - | - | - | -
Cc1ccc(NC(=O)CNC(=O)c2ccc(C(C)(C)C)cc2)cc1S(=O)(=O)N1CCOCC1 | - | - | ? | ? | ? | -
CC(C)N1CCN(c2ccc(OCC3COC(Cn4cncn4)(c4ccc(Cl)cc4Cl)O3)cc2)CC1 (configuration not stated) | - | 1.2µM | ? | ? | ? | -
CN(C)c1ncc(S(=O)(=O)c2ccccc2)c(-c2ccc(Cl)cc2Cl)n1 | - | 15µM | - | - | - | -
CS(=O)(=O)N1CCCC(C(=O)Nc2ccc(F)cc2)C1 (configuration not stated) | - | - | - | - | - | -
Cc1nc(-c2ccc(F)cc2)c(CC(=O)Nc2ccc(C)c(S(=O)(=O)N3CCOCC3)c2)s1 | - | - | 10.3µM | - | ? | -
CC(C)c1ccccc1NC(=O)COC(=O)c1cc(=O)[nH]c(=O)[nH]1 | - | - | - | - | - | -
COC(=O)[C@@]1(Cc2ccc(OC)cc2)[C@H]2c3cc(C(=O)N(C)C)n(C[C@H](O)CO)c3C[C@H]2CN1C(=O)c1ccccc1 | - | - | - | - | - | -
O=c1cnc2cnc(Oc3cccc(Cl)c3)nc2n1Cc1ccc(F)cc1 | . | . | ? | . | 23.1µM | .
COC(=O)Cc1c(C)c2cc3c(c(C)c2oc1=O)OCN(CCc1ccccc1F)C3 | . | - | ? | - | ? | .
COc1cccc(C(C(=O)NC2CCCC2)N2CCN(c3ncccc3C#N)CC2)c1OC (configuration not stated) | - | ? | ? | - | 16µM | -
COc1cccc(-c2nc(N3CCC(C)CC3)c3ccccc3n2)c1O | ? | 16µM | 18µM | - | 21µM | ?
COc1ccccc1N1CCN(C(=O)COc2ccc(C)cc2Br)CC1 | - | ? | - | - | ? | -
COC(=O)NC(=S)Nc1ccc(Oc2ccc(Cl)cc2)c(Cl)c1 | ? | - | ? | - | ? | -
Cc1ccc(S(=O)(=O)Nc2ccccc2-c2ccccc2)cc1 | 2.9µM | ? | 2.6µM | 3.3µM | 2.6µM | 4.1µM
Cc1ccc(CNC(=O)Cn2c(=O)n(-c3cccc(Cl)c3)c(=O)c3sc4ccccc4c32)cc1 | . | - | ? | - | ? | .
O=[N+]([O-])c1ccc(S(=O)(=O)N2CCC3(CC2)OCCN3S(=O)(=O)c2cccs2)cc1 | - | ? | ? | - | ? | -
CCc1ccc(NC(=O)CSc2nc3c([nH]c4ccccc43)c(=O)n2-c2ccc(C)cc2)cc1 | . | - | - | - | ? | .
C[C@H](NC(=O)OC(C)(C)C)c1nnc(SCC(=O)Nc2cccc(Cl)c2)o1 | ? | - | - | - | - | -
Oc1ccc(-c2nc(-c3ccccc3)c(-c3ccc(Br)cc3)[nH]2)cc1 | . | - | ? | - | ? | .
CCN(CC)C(=O)[C@H]1C[C@H](CC(=O)NCCc2ccccn2)C(=O)N2CCc3c([nH]c4cc(-c5ccco5)ccc34)[C@]12C | - | - | 18µM | - | ? | -
Cc1cccc(NC(=O)c2ccccc2[N+](=O)[O-])n1 | - | - | - | - | - | -
OC(CNCc1ccc(F)cc1)(c1ccc(F)cc1)c1ccc(F)cc1 | - | ? | 23µM | ? | ? | -
